The target in one assay is Albumin (Bos taurus) (UniProt P02769). The assay is described as follows: compounds binding labelled BSA control protein – biochemical, small-molecule microarray, Alexa647 label, 635/667 nm fluorescence, artefact control for SMM control protein annotation, profiling panel (AID 1118).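 Further: score merges 667 nm emission intensity and signal-to-noise per printed compound spot.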 Conditions: BSA-A647 binding, fluorescence 635 nm, higher = more signal.
A short description of assay [1]: probe aXIP binding to arrayed compounds – biochemical, NeuroSMM set, 635/667 nm fluorescence, primary screen (AID 1119).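 Further: probe is the protein aXip251-270 applied at 1 µg/mL to compound-printed slides; binding of probe to printed compounds measured as 667 nm fluorescence plus signal to noise.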 The settings on record: small-molecule microarray, higher = more signal, called active from +8 up or from −8 down.
A short description of assay [2]: probe aNOTCH3 binding on compound microarray – biochemical, small-molecule microarray, 635/667 nm fluorescence, primary screen (AID 1120).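 Further: probe is a biotin-tagged antibody raised against NOTCH3 rather than NOTCH3 protein; score merges spot fluorescence near 667 nm with spot signal to noise.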 Conditions: higher = more signal.
Assay [3] in a line: probe aNOTCH2 binding on compound microarray – biochemical, small-molecule microarray, 635/667 nm fluorescence, primary screen (AID 1121).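 Further: score merges feature fluorescence read at 667 nm with its signal to noise.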 The settings on record: higher = more signal.
In assay [4] the target is Carbonic anhydrase 2 (Homo sapiens) (UniProt P00918). The assay is described as follows: compounds binding carbonic anhydrase 2 – biochemical, small-molecule microarray, Alexa647-labelled CAII, profiling panel (AID 1122). The settings on record: CAII-A647 binding fluorescence, higher = more signal.
Assay [5] in a line: COS7 lysate on small-molecule microarray, probe aHis, 635 nm (AID 1123).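 Further: z-score combines 667nm fluorescence intensity with signal-to-noise per printed compound spot.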 Conditions: COS7 cell lysate, fluorescence, higher = more signal.
Assay [6] in a line: probe aLAP1 signal on lysate-treated microarray – cell lysate, small-molecule microarray, COS7 lysate, primary screen (AID 1124).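 Further: lysate comes from COS7 cells expressing LAP1 and is applied at 0.3 µg/mL; score merges spot fluorescence near 667 nm with signal-to-noise over triplicate slides.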 The settings on record: probe aLAP1, fluorescence, higher = more signal.
A further assay relates to Sam68 (KHDRBS1). The assay is described as follows: compounds binding KHDRBS1 protein – biochemical, small-molecule microarray, 635 nm fluorescence, primary screen (AID 1125).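 Further: score merges 667 nm channel intensity with signal to noise over triplicate slides.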 The settings on record: higher = more signal.
Assay [7] has as its system Chordin-like protein 2 (CHRDL2). The assay is described as follows: compounds binding chordin-like 2 – biochemical, small-molecule microarray, 635 nm fluorescence, primary screen (AID 1126).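 Further: printed compound slides probed with Chrdl2 protein at 4 µg/mL for 1 h at 4 C; score merges 667 nm emission intensity with signal to noise over three replicate slides.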 Conditions: fluorescence 635 nm, higher = more signal.
The target in assay [8] is Concanavalin-A (Canavalia ensiformis) (UniProt P02866). As to the kind of experiment: compounds binding concanavalin A lectin – biochemical, small-molecule microarray, Alexa647 label, 635 nm, artefact control for SMM control protein annotation, primary screen (AID 1127).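 Further: z combines 667 nm emission intensity with signal-to-noise across three replicate slides.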 Conditions: ConA-A647 binding fluorescence, higher = more signal.
Assay [9] can be described thus: compounds binding Alexa647 anti-His antibody – biochemical, small-molecule microarray, 635 nm fluorescence, artefact control for SMM control protein annotation, primary screen (AID 1128).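 Further: score merges feature fluorescence with signal-to-noise for each printed compound spot.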 The settings on record: higher = more signal.
Assay [10] concerns Human papillomavirus type 1a E7 protein (residues 1-88). As to the kind of experiment: HPV1a E7 small-molecule binders, primary screen, biochemical, small-molecule microarray, residues 1-88, 635 nm (AID 1129). Conditions: small-molecule microarray binding, fluorescence 635 nm; higher = more signal.
The target of assay [11] is Focal adhesion kinase 1 (Homo sapiens) (UniProt Q05397). The assay is described as follows: PTK2 protein binding on printed compound slides – biochemical, small-molecule microarray, 635/667 nm fluorescence, BSA, DTT, primary screen (AID 1130).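 Further: composite of spot emission at 667 nm and signal to noise over triplicate slides.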 Conditions: 635 nm fluorescence, higher = more signal.
In assay [12] the test system is Fibrinogen (Alexa647-labelled). The assay is described as follows: Alexa647-fibrinogen binding to printed small molecules – biochemical, small-molecule microarray, 635/667 nm fluorescence, artefact control for SMM control-protein annotation, profiling panel (AID 1131).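 Further: z-score merges 667 nm fluorescence with per-spot signal-to-noise over triplicate slides.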 Conditions: fibrinogen-A647 binding fluorescence, higher = more signal.
The target of assay [13] is Follistatin (Homo sapiens) (UniProt P19883). The assay is described as follows: FST protein binding to printed compounds – biochemical, small-molecule microarray, 635/667 nm fluorescence, primary screen (AID 1132). The settings on record: 635 nm fluorescence, higher = more signal.
For assay [14], the target named is Fibroblast growth factor 2 (Homo sapiens) (UniProt P09038). The assay is described as follows: basic fibroblast growth factor binding to printed compounds – biochemical, small-molecule microarray, 635/667 nm fluorescence, primary screen (AID 1133). The settings on record: FGF2, fluorescence 635/667, higher = more signal.
Assay [15] can be described thus: JC-1 mitochondrial potential readout, lung cancer cells – cell-based, A549, JC-1 fluorescence, basal, 24 h, 100 nL, profiling panel (AID 1138).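 Further: A549 lung adenocarcinoma cells under basal conditions with no added stimulus; test concentration not given here.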 The settings on record: higher = more signal.
The test system of a further assay is Lefty1. As to the kind of experiment: Lefty1 protein binding to printed compounds – biochemical, small-molecule microarray, 635/667 nm fluorescence, primary screen (AID 1139). Conditions: fluorescence 635/667, higher = more signal.
In assay [16] the test system is wheat germ agglutinin (Triticum aestivum), Alexa647-labelled. As to the kind of experiment: Alexa647-WGA lectin binding to printed small molecules – biochemical, small-molecule microarray, 635/667 nm fluorescence, artefact control for SMM control-protein annotation, profiling panel (AID 1140).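 Further: score merges 667 nm feature emission with signal to noise over triplicate slides.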 Conditions: WGA-A647 binding, 635 nm fluorescence, higher = more signal.
For assay [17], the target named is Luciferin 4-monooxygenase (Photinus pyralis) (UniProt P08659). The assay is described as follows: inhibition of purified Photinus pyralis luciferase – biochemical, luminescence, purified enzyme, 2006 set, primary screen (AID 1141).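 Further: cell-free assay with purified firefly luciferase at 100 ng per well in PBS; test concentration not given here.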 Conditions: purified firefly luciferase, SteadyGlo luminescence, 30 min; higher = more signal, called active from +8 up or from −8 down.

Calls of active or inactive are those of the source.

Concanavalin-A (Canavalia ensiformis), sequence (P02866 whole entry, looked up): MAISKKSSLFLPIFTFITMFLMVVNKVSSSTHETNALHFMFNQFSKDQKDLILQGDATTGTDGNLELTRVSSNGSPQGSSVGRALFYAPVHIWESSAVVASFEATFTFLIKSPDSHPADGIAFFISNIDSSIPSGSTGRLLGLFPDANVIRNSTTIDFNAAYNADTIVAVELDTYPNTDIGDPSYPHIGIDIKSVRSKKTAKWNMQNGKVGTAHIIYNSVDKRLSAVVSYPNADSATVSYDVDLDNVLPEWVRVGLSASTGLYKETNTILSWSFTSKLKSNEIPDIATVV
Follistatin (Homo sapiens), sequence (P19883 whole entry, looked up): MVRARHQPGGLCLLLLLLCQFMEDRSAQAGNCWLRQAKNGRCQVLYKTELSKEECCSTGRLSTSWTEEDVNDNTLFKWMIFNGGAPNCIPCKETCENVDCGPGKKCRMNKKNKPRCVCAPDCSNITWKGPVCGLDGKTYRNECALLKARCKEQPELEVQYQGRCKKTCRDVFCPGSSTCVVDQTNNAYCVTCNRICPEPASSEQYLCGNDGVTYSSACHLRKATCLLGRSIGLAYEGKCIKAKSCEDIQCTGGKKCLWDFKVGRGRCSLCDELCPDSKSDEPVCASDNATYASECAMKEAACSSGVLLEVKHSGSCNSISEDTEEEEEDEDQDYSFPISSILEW
Fibroblast growth factor 2 (Homo sapiens), sequence (P09038 whole entry, looked up): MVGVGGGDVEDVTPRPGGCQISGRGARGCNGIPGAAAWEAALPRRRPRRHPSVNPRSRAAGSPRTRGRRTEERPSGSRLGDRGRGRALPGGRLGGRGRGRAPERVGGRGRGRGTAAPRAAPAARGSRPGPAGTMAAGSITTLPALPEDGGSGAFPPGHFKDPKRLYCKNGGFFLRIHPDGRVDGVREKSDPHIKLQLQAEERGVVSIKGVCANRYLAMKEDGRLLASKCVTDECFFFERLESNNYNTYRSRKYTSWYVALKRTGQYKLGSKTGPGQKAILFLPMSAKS
Focal adhesion kinase 1 (Homo sapiens), sequence (Q05397 whole entry, looked up): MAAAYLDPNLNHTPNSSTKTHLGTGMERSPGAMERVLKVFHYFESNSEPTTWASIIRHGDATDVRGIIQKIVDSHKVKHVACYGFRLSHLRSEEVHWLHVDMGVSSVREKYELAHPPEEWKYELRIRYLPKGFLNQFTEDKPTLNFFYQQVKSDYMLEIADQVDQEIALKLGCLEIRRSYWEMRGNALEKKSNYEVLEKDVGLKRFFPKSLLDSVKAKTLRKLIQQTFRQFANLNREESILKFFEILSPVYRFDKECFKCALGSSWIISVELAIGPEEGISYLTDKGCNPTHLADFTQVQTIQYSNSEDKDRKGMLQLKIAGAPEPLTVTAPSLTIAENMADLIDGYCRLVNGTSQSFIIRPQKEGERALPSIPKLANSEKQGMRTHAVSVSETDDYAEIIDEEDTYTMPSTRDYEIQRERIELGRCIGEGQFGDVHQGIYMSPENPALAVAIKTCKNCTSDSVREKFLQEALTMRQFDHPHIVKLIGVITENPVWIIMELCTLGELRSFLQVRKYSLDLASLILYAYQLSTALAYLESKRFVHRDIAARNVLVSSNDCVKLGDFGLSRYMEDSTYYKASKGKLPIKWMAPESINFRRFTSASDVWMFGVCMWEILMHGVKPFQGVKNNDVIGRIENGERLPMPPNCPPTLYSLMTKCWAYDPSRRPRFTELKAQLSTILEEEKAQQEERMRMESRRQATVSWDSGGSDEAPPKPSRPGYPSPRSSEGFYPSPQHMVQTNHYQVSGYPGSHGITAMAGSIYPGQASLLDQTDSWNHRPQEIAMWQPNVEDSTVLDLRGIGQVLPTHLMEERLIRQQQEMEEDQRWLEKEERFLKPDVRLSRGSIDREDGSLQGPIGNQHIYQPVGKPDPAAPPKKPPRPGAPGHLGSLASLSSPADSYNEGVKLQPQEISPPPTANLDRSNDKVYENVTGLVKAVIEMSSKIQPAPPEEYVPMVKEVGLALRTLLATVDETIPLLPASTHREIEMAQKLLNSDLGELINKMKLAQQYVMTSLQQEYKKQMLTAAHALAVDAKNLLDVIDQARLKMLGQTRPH
Albumin (Bos taurus), sequence (P02769 whole entry, looked up): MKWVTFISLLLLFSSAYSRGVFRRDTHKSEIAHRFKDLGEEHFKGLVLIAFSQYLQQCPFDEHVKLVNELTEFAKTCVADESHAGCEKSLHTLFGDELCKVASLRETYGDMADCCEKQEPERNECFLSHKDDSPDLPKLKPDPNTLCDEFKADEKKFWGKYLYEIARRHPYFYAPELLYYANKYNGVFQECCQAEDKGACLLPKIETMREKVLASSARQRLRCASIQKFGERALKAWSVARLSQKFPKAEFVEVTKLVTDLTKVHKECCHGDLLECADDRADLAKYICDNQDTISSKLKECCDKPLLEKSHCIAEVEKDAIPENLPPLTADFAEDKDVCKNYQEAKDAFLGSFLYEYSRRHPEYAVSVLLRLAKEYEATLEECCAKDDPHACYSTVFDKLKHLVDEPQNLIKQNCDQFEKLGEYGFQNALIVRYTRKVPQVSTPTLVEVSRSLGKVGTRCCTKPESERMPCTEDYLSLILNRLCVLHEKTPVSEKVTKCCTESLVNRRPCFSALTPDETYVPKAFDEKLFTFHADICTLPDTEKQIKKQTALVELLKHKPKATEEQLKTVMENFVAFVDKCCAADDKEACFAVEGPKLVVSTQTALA
Luciferin 4-monooxygenase (Photinus pyralis), sequence (P08659 whole entry, looked up): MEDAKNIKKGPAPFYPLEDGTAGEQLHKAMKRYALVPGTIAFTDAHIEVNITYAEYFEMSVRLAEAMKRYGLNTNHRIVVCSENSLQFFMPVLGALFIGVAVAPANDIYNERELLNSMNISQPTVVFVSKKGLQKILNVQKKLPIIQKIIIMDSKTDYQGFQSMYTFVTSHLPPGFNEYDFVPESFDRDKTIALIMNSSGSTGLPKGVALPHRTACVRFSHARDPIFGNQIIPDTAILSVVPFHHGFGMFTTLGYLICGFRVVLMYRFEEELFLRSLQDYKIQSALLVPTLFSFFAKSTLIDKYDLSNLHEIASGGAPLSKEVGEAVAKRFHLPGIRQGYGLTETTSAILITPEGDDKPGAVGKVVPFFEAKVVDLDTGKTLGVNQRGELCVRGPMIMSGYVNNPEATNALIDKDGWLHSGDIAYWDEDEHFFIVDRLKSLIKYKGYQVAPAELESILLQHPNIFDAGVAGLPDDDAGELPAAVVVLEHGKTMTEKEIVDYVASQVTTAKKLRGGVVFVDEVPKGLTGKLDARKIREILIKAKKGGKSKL

Take `CC(C)C[C@@H]1NC(=O)[C@@H]2C[C@H](C(=O)NCCCCCC[N+](C)(C)C)[C@H](c3cccc(OCCO)c3)N2C1=O`: the composite z-score in the assay with Albumin (Bos taurus) was -0.391; in assay [2], -0.0311; in assay [3], -0.128; in [4], 0.511; in [5], 2.37; in assay [6], 0.241. Besides, the composite z-score with Sam68 (KHDRBS1) is 0.584; in assay [7], 0.562; in assay [8], 0.644; in assay [9], -0.759; in [10] it was -0.0265; in [11] it was -0.219. Moreover, the composite z-score in assay [12] was 0.0163; in assay [13], 0.349; in assay [14] it was 1.17; with Lefty1, 0.34; in assay [16], -0.285. Besides, the composite Z-score in [1] is 0.0931 (inactive). Moreover, the z-score in assay [15] is -0.547; in assay [17], 0.184 (inactive).

As for `CN1C(=O)C2C=CC(C(O)c3cc(C(F)(F)F)cc(C(F)(F)F)c3)N(NC(=O)OC(C)(C)C)C2C1=O` (stereo not given), the composite z-score with Albumin (Bos taurus) came to 1.04; in assay [2], 0.465; in [3], 0.0753; in assay [4], 0.604; in assay [5], 2.87; in [6], 0.403. Also, the composite z-score was 1.3 with Sam68 (KHDRBS1); -1.08 in assay [7]; 1.17 in assay [8]; 1.12 in assay [9]; 1.2 in assay [10]; 0.753 in assay [11]. For the same molecule, the composite z-score in [12] is 0.982; in [13], 1.27; in assay [14], -0.396; with Lefty1, 0.369; in assay [16], 0.713. In addition, the composite Z-score in assay [1] is 0.622 (inactive). Further, the figures for the z-score in assay [15] and in assay [17] were 0.717 and 0.75 (inactive), respectively.

For `COC(=O)c1c2oc(c1C(=O)OC)C(=O)N1CCC[C@H]1Cn1nncc1CN(Cc1ccccc1)C(=O)N[C@H](CO)CC2`, the composite z-score with Albumin (Bos taurus) is 0.333; in assay [2], -0.134; in [3] it was -0.164; in [4] it was 0.75; in [5], 0.214; in assay [6], 0.832. Further, the composite z-score was 0.626 with Sam68 (KHDRBS1); -0.581 in [7]; 0.125 in assay [8]; 0.328 in [9]; -0.243 in assay [10]; 0.291 in assay [11]. The composite z-score in assay [12] was 0.676; in assay [13] it was 0.423; in [14], 1.04; in the assay on Lefty1, 0.783; in assay [16] it was 0.18. The composite Z-score in assay [1] is 0.316 (inactive). The z-score was 0.39 in assay [15] and -1.29 (inactive) in assay [17].

Take `O=C1OCCC/C=C\[C@H]2OC34C=CCN(c5ccc6ccccc6c5)C(=O)[C@H]3N(CCCO)C(=O)[C@@H]4C12` (stereo not given in full): the composite z-score in the assay with Albumin (Bos taurus) was -0.0327; in assay [2], -0.299; in assay [3], -0.111; in assay [4] it was 0.94; in assay [5], 0.325; in [6], 0.452. The composite z-score is 0.235 with Sam68 (KHDRBS1); -1.08 in assay [7]; -0.296 in [8]; 1.09 in assay [9]; -0.0247 in [10]; 0.984 in [11]. Moreover, the composite z-score is -1.07 in assay [12]; -0.45 in assay [13]; -0.755 in assay [14]; -0.345 in the assay on Lefty1; 0.576 in assay [16]. The composite Z-score in assay [1] is -0.0549 (inactive). Further, the z-score in assay [15] was 0.333; in assay [17], -0.183 (inactive).

`O=C1OCC=C[C@H]2OC34C=CCN(c5ccc6ccccc6c5)C(=O)[C@H]3N(CCCCCO)C(=O)[C@@H]4[C@@H]12` (stereo not given in full): the composite z-score with Albumin (Bos taurus) is 0.712; in assay [2], -0.292; in [3], -0.0176; in [4], 0.309; in assay [5], 1.25; in [6] it was -0.148. The composite z-score in the assay with Sam68 (KHDRBS1) is -0.702; in assay [7], -1.27; in assay [8], -0.388; in assay [9], 0.0997; in assay [10] it was -0.381; in assay [11], 1.05. Also, the composite z-score was -0.639 in assay [12]; -1.38 in assay [13]; -1.42 in assay [14]; -1.23 in the assay with Lefty1; 0.129 in assay [16]. For the same molecule, the composite Z-score in assay [1] was -0.834 (inactive). The z-score is -0.164 in assay [15] and -0.397 (inactive) in assay [17].

For the origin of these results see PubChem BioAssay.
